The subject of test [1] is Zika virus NS2B-NS3 protease (linked construct). The experiment in a line: Primary screen NINDS Rhodamine qHTS for Zika virus inhibitors (AID 1347160). Note: nearly all actives have a fitted effect of over 55% in size. The method in brief: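 Enzyme (25 nM, linked NS2B-NS3) was preincubated 15 min with compound in 10 mM Tris-HCl pH 8.0, 0.01% Tween 20. Rhodamine110 substrate (1.5 microM) was then added and fluorescence read at start and after 15 min.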

Test [2] deals with Calcium and integrin-binding protein 1 (Homo sapiens) (UniProt Q99828). The experiment in a line: Primary qHTS for Identification of Calcium Integrin Binding Protein 1 (CIB1) Competitor (AID 1508620).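 Note: GST tagged CIB1 binding a fluorescein labelled alphaIIb integrin peptide tracer; top concentration of the series differs between compounds; % is set by controls: 0 for no effect and ±100 for the full control effect.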 The method in brief: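 CIB1-GST (1 uM final) and compound incubated 15 min at room temperature before adding FITC-alphaIIb peptide tracer (100 nM final). Competition for binding read by fluorescence polarization (ex 480, em 540) after another 15 min at room temperature.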
Sequence of Calcium and integrin-binding protein 1 (Homo sapiens) (Q99828 whole entry, looked up): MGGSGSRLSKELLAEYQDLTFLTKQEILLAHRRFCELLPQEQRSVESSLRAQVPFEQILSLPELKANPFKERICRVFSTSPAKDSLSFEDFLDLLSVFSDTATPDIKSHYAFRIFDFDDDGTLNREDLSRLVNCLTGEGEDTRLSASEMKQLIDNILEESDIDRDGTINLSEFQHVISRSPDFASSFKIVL

Test [3] is described as follows: Primary qHTS for inhibitors of nuclear receptor binding SET domain protein 2 (NSD2) in an isogenic RCH-ACV NSD2 p.E1099K mutant (9B) (AID 1645876). Note: nearly all actives have a fitted effect of over 70% in size. Note: potency is the fitted concentration of half-maximal effect.
Test [4] concerns the target Phospholipid hydroperoxide glutathione peroxidase GPX4 (Homo sapiens) (UniProt P36969). The experiment in a line: Primary qHTS Assay for Inhibitors of Recombinant Selenoprotein Glutathione Peroxidase 4 (GPX4) (AID 1845192). Note: % is set by controls: 0 for no effect and ±100 for the full control effect; nearly all actives have a fitted effect of over 65% in size. The method in brief: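 NADPH consumption followed by fluorescence at 340/450 nm, t=0 and after 15 min at room temperature. Reaction started with cumene hydroperoxide (0.5 mM final) after 30 min compound–GPX4 preincubation; final 200 nM GPX4, 100 nM GR, 1 mM GSH, 0.5 mM NADPH.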
(In qHTS, concentration-response curves come from the screen itself.)

Test [5] addresses Luciferin 4-monooxygenase (Photinus pyralis) (UniProt P08659). The test can be described thus: Primary firefly luciferase (FLuc) qHTS assay for identification of artifact compounds. (AID 1845220). Note: nearly all actives have a fitted effect of over 60% in size. Particulars: outcome: dose series up to 54.1 µM unless noted. The method in brief: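 Compounds sat 15 min at room temperature with 10 uM luciferin and 10 uM ATP (pH 7.6 Tris acetate). Firefly luciferase (10 nM final) was then added, and luminescence was read 5 min later. Data normalized to no-enzyme and DMSO controls were Hill-fitted.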

Test [6] deals with Nanoluciferase (engineered Oplophorus gracilirostris luciferase). The experiment in a line: Primary Nanoluciferase (NLuc) qHTS assay for identification of artifact compounds. (AID 1845222).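 Note: 0% = DMSO and -100% = no enzyme.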 The method in brief: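 Luminescence from secreted NLuc (filtered, 1:55-diluted S16 cell medium) read 5 min after Nano-Glo substrate; compounds preincubated 15 min, RT. Hill fits of inhibition normalized to DMSO and no-enzyme.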

In the next test the test system is CRL-7250. The experiment in a line: Cytotoxic Profiling of Annotated Libraries Using Quantitative High-Throughput Screening (AID 1296008). For max response: % is set by controls: 0 for no effect and ±100 for the full control effect. Note: nearly all actives have a fitted effect of over 60% in size. Note: potency is the fitted concentration of half-maximal effect. Particulars: Five cell lines viability, CellTiter-Glo ATP luminescence, 48-72 h; max response: active compounds read low. The method in brief:
(§1)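 Cytotoxicity was measured as CellTiter-Glo ATP luminescence, read after 10 min at room temperature. Compound treatment of the cells lasted 48 or 72 hr at 37 degrees Celsius in a qHTS format.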

In the next test the test system is HEK293. The description is as above. To be noted: Five cell lines viability, CellTiter-Glo ATP luminescence, 48-72 h; max response: active compounds read low. The method in brief:
as §1
On the technique in general: ATP-based viability assays read luminescence as a measure of living cells.

For a further test, the system named is HaCat. Described as above. To be noted: Five cell lines viability, CellTiter-Glo ATP luminescence, 48-72 h; max response: active compounds read low. The method in brief:
as §1

Another test concerns NIH3T3. The test is described as above. Particulars: Five cell lines viability, CellTiter-Glo ATP luminescence, 48-72 h; max response: active compounds read low. An outline of the steps: as §1
In the next test the test system is C33A. The experiment in a line: Primary qHTS to identify gynecologic anti-cancer compounds using libraries of approved drugs and bioactive compounds (AID 1345084). Note: nearly all actives have a fitted effect of over 55% in size. Note: potency is the fitted concentration of half-maximal effect. Particulars: Gynecologic cancer cell panel viability, ATPlite luminescence, 48 h; series mostly up to 57.5 µM. An outline of the steps: (§2)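 Cells, 1,000 per well, were allowed to settle for 16 h at 37 C before compound addition. Five concentrations were tested for 48 h, and viability was read by ATPlite luminescence after 15 min at room temperature.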

The subject of another test is CASKI. The description is as above. To be noted: Gynecologic cancer cell panel viability, ATPlite luminescence, 48 h; series mostly up to 57.5 µM. An outline of the steps:
as §2

A further test concerns Es-2. Described as above. To be noted: Gynecologic cancer cell panel viability, ATPlite luminescence, 48 h; series mostly up to 57.5 µM. The method in brief: as §2
A further test has as its system Hek293T. The test is described as above. Particulars: Gynecologic cancer cell panel viability, ATPlite luminescence, 48 h, control line for the selectivity index; series mostly up to 57.5 µM. An outline of the steps:
as §2

The test system of another test is JEG-3. The test is described as above. Particulars: Gynecologic cancer cell panel viability, ATPlite luminescence, 48 h; series mostly up to 57.5 µM. An outline of the steps: as §2
In the next test the test system is OV90. The test is described as above. Particulars: Gynecologic cancer cell panel viability, ATPlite luminescence, 48 h; series mostly up to 57.5 µM. An outline of the steps: as §2
For a further test, the system named is Tov-21-G. Described as above. To be noted: Gynecologic cancer cell panel viability, ATPlite luminescence, 48 h; series mostly up to 57.5 µM. An outline of the steps:
as §2

The subject of a further test is Tov112D. Described as above. To be noted: Gynecologic cancer cell panel viability, ATPlite luminescence, 48 h; series mostly up to 57.5 µM. The method in brief:
as §2

Test [7] deals with Glutathione peroxidase 1 (Homo sapiens) (UniProt P07203). The test can be described thus: Primary qHTS Assay for Inhibitors of Recombinant Selenoprotein Glutathione Peroxidase 1 (GPX1) (AID 1845191). Note: nearly all actives have a fitted effect of over 65% in size. The method in brief:
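NADPH consumption tracked by fluorescence at 340/450 nm between t=0 and t=15 min, room temperature. Final mix: 10 nM GPX1, 100 nM glutathione reductase, 1 mM GSH, 0.5 mM NADPH, 0.5 mM cumene hydroperoxide, 0.01% BSA; 30 min compound–enzyme preincubation.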

In the next test the test system is PA-1. The experiment in a line: Primary qHTS to identify gynecologic anti-cancer compounds using libraries of approved drugs and bioactive compounds (AID 1345084). Note: nearly all actives have a fitted effect of over 55% in size. Note: potency is the fitted concentration of half-maximal effect. To be noted: Gynecologic cancer cell panel viability, ATPlite luminescence, 48 h; series mostly up to 57.5 µM. An outline of the steps:
as §2

Unmarked numbers belong to inactive results. Inconclusive results are not listed. Active and inactive are the calls of the source. Calls come from the whole dose curve; as a rule, active = well fitted curve in the direction sought with a large enough effect; inconclusive = small, poorly fitted or top-dose-only effect, or another doubt; inactive = no such curve, though single readings can be large; an effect the other way counts as inactive or inconclusive.

Sequence of Phospholipid hydroperoxide glutathione peroxidase GPX4 (Homo sapiens) (P36969 whole entry, looked up): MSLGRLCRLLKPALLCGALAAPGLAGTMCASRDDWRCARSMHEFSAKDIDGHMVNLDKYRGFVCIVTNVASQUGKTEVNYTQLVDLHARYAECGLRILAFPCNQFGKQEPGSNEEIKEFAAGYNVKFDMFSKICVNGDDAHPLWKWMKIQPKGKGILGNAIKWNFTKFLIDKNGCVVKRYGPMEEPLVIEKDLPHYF
Sequence of Glutathione peroxidase 1 (Homo sapiens) (P07203 whole entry, looked up): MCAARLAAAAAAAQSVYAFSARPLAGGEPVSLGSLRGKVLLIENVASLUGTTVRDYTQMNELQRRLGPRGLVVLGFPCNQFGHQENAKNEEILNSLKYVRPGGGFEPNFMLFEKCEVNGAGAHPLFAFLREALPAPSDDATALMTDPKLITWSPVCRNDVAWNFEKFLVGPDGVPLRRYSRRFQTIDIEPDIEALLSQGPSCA

Turning to `CC1CCCC(=O)CCC/C=C/c2cc(O)cc(O)c2C(=O)O1` (stereo unspecified), the Potency result (in test [1]; in test [2]; in test [3]; in [4]; in test [6]; in the test on C33A) was “inactive” in each case. Moreover, the Potency entry with CASKI, in the test on Es-2, in the test on Hek293T, with JEG-3, in the test on OV90 and with Tov-21-G was “inactive” throughout. The Potency result with Tov112D is “inactive”. For the same compound, the compound was classed as inactive in [5]. Also, the max response was 3.12% in the test on CRL-7250, -3.13% in the test on HEK293, 2.86% in the test with HaCat and -2.03% in the test with NIH3T3.

With `COC1CC(O[C@H]2CC[C@]3(C)C4CC[C@]5(C)[C@@H](C6=CC(=O)OC6)[C@@H](OC(C)=O)C[C@]5(O)C4CC[C@@H]3C2)OC(C)C1O[C@@H]1O[C@H](CO)[C@@H](O)[C@H](O)[C@H]1O` (stereo partly specified), the Potency result in test [2], in [7], in test [4] and in [6] was “inactive” in each case. Further, the Potency in test [3] is 383 nM (active); with CRL-7250 it was 385 nM (active); with HEK293, 485 nM (active); in the test with HaCat it was 1720 nM (active); in the test on C33A, 631 nM (active); in the test on CASKI, 3160 nM (active). Also, the Potency with Es-2 was 794 nM (active); in the test on Hek293T it was 1410 nM (active); in the test with OV90, 3160 nM (active); in the test on PA-1, 1120 nM (active); in the test on Tov-21-G it was 562 nM (active); with Tov112D, 355 nM (active). For the same compound, the compound was called inactive in test [5]. Besides, in the test with NIH3T3, the max response is 4.46%.

With `CC[C@H]1C2CC3[C@@H]4N(C)c5ccccc5[C@]45C[C@@H]([C@H]2[C@H]5O)N3[C@@H]1O`, the Potency result (in [1]; in test [3]; in [7]; in test [4]; in [6]; in the test on C33A) was “inactive” each time. The Potency entry in the test on CASKI, in the test with Es-2, in the test with Hek293T, with JEG-3, in the test with OV90 and in the test with PA-1 was “inactive” in each case. Besides, the Potency result with Tov-21-G and in the test on Tov112D was “inactive” throughout. Moreover, the outcome in test [5] was inactive. Further, the max response in the test on CRL-7250 was -2.01%; with HEK293 it was 0.828%; in the test with HaCat, 4.96%.

Regarding `CC(=O)OC[C@]12C[C@H](OC(=O)CC(C)C)C(C)=C[C@H]1O[C@@H]1[C@H](O)C[C@@]2(C)[C@]12CO2`, the Potency entry in [1], in test [2], in test [4] and in test [6] was “inactive” throughout. The Potency in test [3] is 632 nM (active); in the test on CRL-7250 it was 3170 nM (active); in the test on HEK293, 563 nM (active); in the test with HaCat, 6320 nM (active); in the test with NIH3T3, 893 nM (active); in the test on C33A, 2820 nM (active). The Potency in the test with Es-2 was 3980 nM (active); in the test with Hek293T, 1000 nM (active); in the test with OV90, 4470 nM (active); in the test on PA-1, 1000 nM (active); in the test with Tov-21-G it was 4470 nM (active); in the test with Tov112D it was 2240 nM (active). Moreover, the outcome in test [5] was “inactive [at 25.7 µM]”.

Values taken from PubChem BioAssay (NCATS).
